According to PubChem BioAssay:
Where “and” joins values, the source holds several entries; their conditions need not be identical. Equal values may be shown once. Where a structure was tested more than once in an assay, its records may differ in their call. Calls of active or inactive are those of the source. Unless noted, the rule behind the calls is not given here.

Key:
[1] = LFS_MB_1R medulloblastoma cell growth inhibition, synergistic combos for chromothripsis tumors, cisplatin or BGB combos (AID 1671452; in the data active = inhibition above about 80%;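 note: cells exposed for 96 hours before readout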); settings: LFS_MB_1R medulloblastoma cells, stronger effect = higher value
[2] = CRL2098 osteosarcoma cell growth inhibition, synergistic combos for chromothripsis tumors, BGB or cisplatin IC20 combos (AID 1671454; in the data active = inhibition above about 80%;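 note: cells exposed for 96 h before readout; 0% = vehicle DMSO and 100% = killing by high DMSO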); settings: CRL2098 osteosarcoma cells, drug combinations, stronger effect = higher value
[3] = HD-MB03 medulloblastoma cell growth inhibition, synergistic combos for chromothripsis tumors, BGB or cisplatin IC20 combos (AID 1671455; in the data active = inhibition above about 83%;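 note: 0% = vehicle DMSO and 100% = high DMSO as cytotoxic control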); settings: HD-MB03 medulloblastoma cells, stronger effect = higher value
[4] = UWB1.289 ovarian carcinoma cell growth inhibition, synergistic combos for chromothripsis tumors, BGB or cisplatin combos (AID 1671456; in the data active = inhibition above about 80%;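 note: cells exposed to compound for four days; 0% = vehicle DMSO and 100% = killing by high DMSO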); settings: UWB1.289 ovarian carcinoma cells, stronger effect = higher value
[5] = LFS_MB_2R medulloblastoma cell growth inhibition, synergistic combos for chromothripsis tumors, cisplatin combos (AID 1671457; in the data active = inhibition above about 80%;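 note: cells exposed to compound for four days before readout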); settings: LFS_MB_2R medulloblastoma cells, stronger effect = higher value
[6] = UWB1.289_BRCA1 ovarian cancer growth, cell-based, BGB or cisplatin combinations (AID 1671459; in the data active = inhibition above about 80%); settings: UWB1.289 BRCA1 ovarian carcinoma, drug combinations, stronger effect = higher value
[7] = human astrocyte viability loss, single and combined drugs, cytotoxicity control for chromothriptic childhood tumor combination screen, cell-based, BGB or cisplatin IC20 combos (AID 1671460; in the data active = inhibition above about 80%;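 note: cells exposed to compounds for 96 hours before viability readout; 0% = vehicle and 100% = killing control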); settings: Human astrocytes, drug combinations, stronger effect = higher value
[8] = hESC survival regulators, cell-based (AID 493140); settings: human embryonic stem cell survival screen; stronger effect = higher value;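 note: cells exposed to compounds for four days before counting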
[9] = target: NAD(+) hydrolase SARM1 (Homo sapiens) (UniProt Q6SZW1); assay: SARM1 TIR NADase inhibitors, cell lysate, NAD-Glo luminescence (AID 1508614;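 active = compound whose remaining NAD level is above about 45 nM, limit read from the data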;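 note: higher remaining NAD means stronger inhibition of SARM1 NADase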); settings: SAM-TIR HEK293T lysate NADase, at 1 µM, stronger effect = higher value
[10] = circadian clock period modulators, cell-based, LOPAC library, luminescence reporter (AID 2774); settings: circadian reporter cells, at 7 µM, actives lie on both sides;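 note: values are relative to mean of DMSO wells on each plate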
[11] = tested on: Hepatitis C virus NS3 helicase; assay: HCV NS3 helicase inhibitors, primary screen, biochemical, fluorescence polarization, LOPAC1280 library (AID 687035; in the data active = inhibition above about 37%); settings: Purified HCV NS3 helicase, Cy5-dT15 ssDNA binding fluorescence polarization; stronger effect = higher value; concentration not given here
[12] = Cy5 fluorescence quenching or enhancement artefacts, artefact control for HCV NS3 helicase inhibitor project, biochemical, LOPAC1280 (AID 687037); settings: Cy5-DNA-NS3h complex fluorescence interference counterscreen
[13] = inhibitors of Cryptococcus chitosan production, flow cytometry, Cibacron Brilliant Red staining (AID 1347148); settings: Cryptococcus neoformans chitosan, stronger effect = lower value; at 10 µM unless noted;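 note: compound exposure lasted three days at 37 degrees C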
[14] = phospholipid biosynthesis inhibitors in animal cells, primary screen, cell-based, LOPAC library, screen 4 (AID 1347384); settings: phospholipid biosynthesis inhibition screen, at 10 µM
[15] = viability rescue of complex I mutant cybrids, primary screen, cell-based, galactose medium, ATP luminescence (AID 1645843;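 active = z-score of at least 1.8 in each of two replicates, scored against plate mean and spread of sample wells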;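 note: positive z means more ATP and so rescue of galactose-driven cybrid death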); settings: complex I mutant cybrid cells, 72 h, stronger effect = higher value
[16] = kinase inhibitors against Plasmodium liver-stage infection, cell-based, known kinase inhibitor set, luminescence, hepatoma host viability (AID 624392); settings: Plasmodium liver stage in hepatoma cells, luciferase luminescence, concentration not given here; liver cell % of control: measured here: host liver cell viability; parasite % of control: stronger effect = lower value;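 note: infected cells incubated roughly two days before readout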
[17] = liver-stage malaria parasite growth inhibition, primary screen, cell-based, HepG2, luciferase luminescence, HepG2 viability (AID 624349; in the data active = parasite load remaining mostly below about 12%, no sharp cut-off; inactive = mostly above about 10%;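 note: 100% = mean of DMSO negative control wells on the same plate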); settings: P. berghei liver stage in HepG2, luciferase luminescence, concentration not given here; parasite load remaining: stronger effect = lower value; viability: measured here: HepG2 viability without parasites
[18] = modulators of glucocorticoid suppression of NF-kB, cell-based, luciferase, IL-1B stimulus, dexamethasone (AID 624486); settings: NF-kB luciferase reporter, IL-1B + dexamethasone, luminescence; percent of negative control (+Dex): actives lie on both sides, concentration not given here; z-score: measured here: IL-1B alone, no Dex;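 for percent of negative control (+Dex): 100% = mean signal of vehicle control wells on the plate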
[19] = kinase inhibitors altering Pseudomonas killing of worms, whole organism (AID 651566);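 note: tested at 14 µM; sign flipped so higher z means a lower ratio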; settings: C. elegans killed by P. aeruginosa, survival ratio
[20] = activators of macrophage pro-inflammatory response, cell-based, murine, luminescence (AID 652131); settings: murine macrophage pro-inflammatory reporter, stronger effect = higher value
[21] = measured here: combination with BGB IC40, at 0.05 µM
[22] = measured here: combination with cisplatin, at 0.5 µM
[23] = measured here: combination with cisplatin, at 5 µM
[24] = measured here: combination with BGB at IC20, at 0.5 µM
[25] = measured here: combination with cisplatin at IC20, at 0.5 µM
[26] = measured here: combo with BGB at IC20, at 0.5 µM
[27] = measured here: combo with cisplatin at IC20, at 0.5 µM
[28] = measured here: inhibition with BGB combination, at 0.05 µM
[29] = measured here: inhibition with cisplatin combination, at 0.05 µM
[30] = BGB combination, concentration series, at 5 µM
[31] = cisplatin combination, concentration series, at 5 µM
[32] = measured here: combo with BGB IC20, at 0.5 µM
[33] = measured here: combo with cisplatin IC20, at 0.5 µM

Sequence of NAD(+) hydrolase SARM1 (Homo sapiens) (Q6SZW1 whole entry, looked up): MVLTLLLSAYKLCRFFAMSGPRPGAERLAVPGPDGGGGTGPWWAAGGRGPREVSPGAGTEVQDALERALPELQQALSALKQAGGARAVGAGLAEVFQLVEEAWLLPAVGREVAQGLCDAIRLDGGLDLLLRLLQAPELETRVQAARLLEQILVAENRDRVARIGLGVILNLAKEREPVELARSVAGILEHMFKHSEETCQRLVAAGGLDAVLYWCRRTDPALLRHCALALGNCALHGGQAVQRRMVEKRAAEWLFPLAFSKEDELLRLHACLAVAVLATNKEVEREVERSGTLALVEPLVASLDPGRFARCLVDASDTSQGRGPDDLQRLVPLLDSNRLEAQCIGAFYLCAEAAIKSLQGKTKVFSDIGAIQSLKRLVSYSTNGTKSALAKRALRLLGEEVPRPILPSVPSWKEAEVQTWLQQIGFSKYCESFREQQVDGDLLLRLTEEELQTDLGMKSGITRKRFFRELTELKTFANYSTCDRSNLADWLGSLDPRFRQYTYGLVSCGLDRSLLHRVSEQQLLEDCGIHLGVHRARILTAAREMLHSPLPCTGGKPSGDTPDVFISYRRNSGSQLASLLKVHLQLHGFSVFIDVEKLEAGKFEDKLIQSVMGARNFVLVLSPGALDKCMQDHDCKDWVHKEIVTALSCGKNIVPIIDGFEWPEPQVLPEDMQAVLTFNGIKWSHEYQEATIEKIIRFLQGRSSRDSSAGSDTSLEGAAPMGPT

Nc1ccccc1NC(=O)c1ccc(CNc2nccc(-c3cccnc3)n2)cc1
inhibition ([1]; at 0.5 µM): 42.2% (inactive)
inhibition [1, 21]: -27.8%
inhibition [1, 22]: 50.9%
inhibition [1, 23]: 96.3%
inhibition ([2]; at 0.5 µM): -11.6% (inactive)
inhibition [2, 24]: -25.1%
inhibition [2, 25]: 19.9%
inhibition ([3]; at 0.5 µM): 40.8% (inactive)
inhibition [3, 26]: 31.4%
inhibition [3, 27]: 76.7%
inhibition ([4]; at 0.5 µM): 27.8% (inactive)
inhibition [4, 28]: -18.3%
inhibition [4, 29]: -16.7%
inhibition ([5]; at 0.5 µM): 36.6% (inactive)
inhibition [5, 22]: 45.3%
inhibition [5, 23]: 98.8%
inhibition [6, 30]: 114%
inhibition ([6]; at 0.5 µM): 29.1% (inactive)
inhibition [6, 31]: 120%
inhibition ([7]; at 0.5 µM): 24.5% (inactive)
inhibition [7, 32]: 21.7%
inhibition [7, 33]: 17.1%

CN(C(Cc1ccc(OS(=O)(=O)c2cccc3cnccc23)cc1)C(=O)N1CCN(c2ccccc2)CC1)S(=O)(=O)c1cccc2cnccc12 (stereo unspecified)
survival [8]: 94.6 (inactive)

C[C@H]1[C@H](O)O[C@@H]2O[C@@]3(C)CC[C@H]4[C@H](C)CC[C@@H]1[C@@]24OO3
remaining NAD [9]: 10 nM (inactive)

CC1(C)CCC2=C(O1)c1ccccc1C(=O)C2=O
period change [10]: -0.24 h (inactive)
inhibition [11]: -5% (inactive)
fluorescence ratio (interference) [12]: 1 (inactive)
fold fluorescence [13]: 9.76 [at 206.4 µM] (inactive)
outcome [14]: inactive
z-score [15]: -1.29 (inactive)
inhibition ([1]; at 0.5 µM): -13.2% (inactive) and 14.9% (inactive)
inhibition [1, 21]: -55.4% and -11.7%
inhibition [1, 22]: -25.3% and 44%
inhibition [1, 23]: 96.9% and 102%
inhibition ([2]; at 0.5 µM): -39.7% (inactive) and -32.9% (inactive)
inhibition [2, 24]: -38.5% and -7.72%
inhibition [2, 25]: -39.4% and -35%
inhibition ([3]; at 0.5 µM): -12.2% (inactive) and -9.16% (inactive)
inhibition [3, 26]: 5.55% and -5.28%
inhibition [3, 27]: -34.7% and -19.2%
inhibition ([4]; at 0.5 µM): 12.3% (inactive) and 6.12% (inactive)
inhibition [4, 28]: -2.17% and 7.32%
inhibition [4, 29]: -10.2% and -8.62%
inhibition ([5]; at 0.5 µM): -21.3% (inactive) and -12.9% (inactive)
inhibition [5, 22]: -28.3% and -6.61%
inhibition [5, 23]: 89.1% and 88.9%
inhibition [6, 30]: 128% and 124%
inhibition ([6]; at 0.5 µM): 0.6% (inactive) and 6.57% (inactive)
inhibition [6, 31]: 129% and 128%
inhibition ([7]; at 0.5 µM): 16.9% (inactive) and 14.6% (inactive)
inhibition [7, 32]: 23.9% and 15.8%
inhibition [7, 33]: 20.7% and 18.1%

N#CCNC(=O)c1ccc(-c2ccnc(Nc3ccc(N4CCOCC4)cc3)n2)cc1
liver cell % of control [16]: 71.7% and 64% and 76%
parasite % of control [16]: 0.479% (inactive) and 0.449% (inactive) and 0.525% (active)

N#Cc1c(NC(=O)c2cccc3ccccc23)sc2c1CCCC2
parasite load remaining [17]: 47.8% (inactive)
viability [17]: 98%
liver cell % of control [16]: 69%
parasite % of control [16]: 217% (inactive)
percent of negative control (+Dex) [18]: 130% (inactive)
z-score [18]: 1.48
z-score [19]: -1.07 (inactive)
z-score [20]: -1.04 (inactive)

COc1ccc2c(c1)CC[C@@H]1[C@@H]2CC[C@]2(C)[C@@H](NCCCCCCN3C(=O)C=CC3=O)CC[C@@H]12
fold fluorescence [13]: 12.8 [at 107.6 µM] (inactive)

Nc1nc(Nc2ccc(S(N)(=O)=O)cc2)nn1C(=O)c1c(F)cccc1F
parasite load remaining [17]: 42.7% (inactive)
viability [17]: 170%
liver cell % of control [16]: 60.7% and 62.5% and 90.9%
parasite % of control [16]: 8.09% (inactive) and 28.9% (inactive) and 97.5% (inactive)

COC(=O)c1ccc2c(C(=Nc3ccc(N(C)C(=O)CN4CCN(C)CC4)cc3)c3ccccc3)c(O)[nH]c2c1
liver cell % of control [16]: 156% and 81.4% and 93.4%
parasite % of control [16]: 197% (inactive) and 560% (inactive) and 349% (inactive)

Clc1ccc(COC(Cn2ccnc2)c2ccc(Cl)cc2Cl)c(Cl)c1 (stereo unspecified)
survival [8]: 33.8 (inactive)

Cc1ccc(F)c(NC(=O)Nc2ccc(-c3cccc4[nH]nc(N)c34)cc2)c1
liver cell % of control [16]: 57% and 72.1% and 102%
parasite % of control [16]: 112% (inactive) and 141% (inactive) and 35.1% (inactive)

COc1cc2nccc(Oc3ccc(NC(=O)Nc4cc(C)on4)c(Cl)c3)c2cc1OC
parasite load remaining [17]: 25.6% (inactive)
viability [17]: 70.1%

CNc1nccc(-c2cccnc2Oc2cc(C(=O)Nc3cccc(C(F)(F)F)c3)ccc2C)n1
liver cell % of control [16]: 245% and 255% and 102%
parasite % of control [16]: 0.405% (inactive) and 0.413% (active) and 75.6% (inactive)

COc1cc2ncnc(Nc3cccc(Cl)c3)c2cc1OC
period change [10]: 0.545 h (inactive)
survival [8]: 138 (inactive)
parasite load remaining [17]: 63.9% (inactive)
viability [17]: 78.3%
inhibition [11]: 0% (inactive)
fluorescence ratio (interference) [12]: 1 (inactive)
fold fluorescence [13]: 5.72 [at 142 µM] (inactive)
outcome [14]: inactive
z-score [15]: 1.23 (inactive)

CC(C)=CCC/C(C)=C/CC/C(C)=C/CSc1ccccc1C(=O)O
period change [10]: -0.01 h (inactive)
